According to PubChem BioAssay (NCI):
The panel holds about 79,000 compounds, 15% with a hit somewhere; the sample as a whole holds those more often. Values without a mark were called inactive. Activity calls are given as the source filed them. No stated cut-off is given here; in the data, active means growth inhibition above about 70%; inactive means the rest.

Columns and labels:
[1] = NCI Yeast Anticancer Drug Screen. Data for the rad50 strain (AID 155);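 further: 0% = growth of vehicle-only cultures of the same strain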; conditions: S. cerevisiae rad50 strain growth inhibition; at 50.0 µM; stronger effect = higher value
How it was run: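 Relative growth inhibition (compound vs vehicle) was measured in yeast with a defined repair-gene alteration.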

[2] = NCI Yeast Anticancer Drug Screen. Data for the mec2-1 strain (AID 157); conditions: S. cerevisiae mec2-1 strain, at 50.0 µM, stronger effect = higher value
How it was run: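 Yeast mec2-1 mutant treated with compound. Readout: growth inhibition vs vehicle controls.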

[3] = NCI Yeast Anticancer Drug Screen. Data for the sgs1 mgt1 strain (AID 161);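 further: 0% = growth of cultures given vehicle only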; conditions: S. cerevisiae sgs1 mgt1 strain, at 50.0 µM, stronger effect = higher value
How it was run: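 Genetically altered yeast, compound exposure, growth inhibition relative to vehicle.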

[4] = NCI Yeast Anticancer Drug Screen. Data for the cln2 rad14 strain (AID 165);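 further: 0% = growth equal to vehicle treated cultures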; conditions: S. cerevisiae cln2 rad14 strain, at 50.0 µM, stronger effect = higher value
How it was run: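 cln2 rad14 yeast strain; compound exposure; growth inhibition read vs vehicle controls.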

[5] = NCI Yeast Anticancer Drug Screen. Data for the bub3 strain (AID 167); conditions: S. cerevisiae bub3 mutant strain, at 50.0 µM, stronger effect = higher value
How it was run: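 Screening used yeast with an engineered genetic alteration affecting cell cycle control. Compound-exposed cultures were compared with vehicle cultures, and reduced growth was taken as inhibition.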

[6] = NCI Yeast Anticancer Drug Screen. Data for the mlh1 rad18 strain (AID 175); conditions: S. cerevisiae mlh1 rad18 strain growth inhibition; at 50.0 µM; stronger effect = higher value
How it was run: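 Yeast w/ defined DNA-repair lesions; compound exposure; growth vs vehicle controls → % inhibition.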

Structure (SMILES)	growth inhibition [1]	growth inhibition [2]	growth inhibition [3]	growth inhibition [4]	growth inhibition [5]	growth inhibition [6]
COc1ccc(C2CC(=O)N(CC(=O)O)C(=O)C2)cc1	13.9%	14.8%	8.3%	-17%	-9.4%	7.55%
CCC(Nc1ccccc1)C(=O)O (stereo unspecified)	-4.45%	-13.7%	-8.9%	-16.9%	-8.7%	4.15%
NC(=O)OCc1c(-c2ccccc2)nn(-c2ccccc2)c1COC(N)=O	-26.2%	-31%	-18.5%	-19.6%	1.05%	-16.2%
O=S(=O)(O)c1cccc2ccc(O)cc12	-4.05%	-4.1%	-2.05%	-36.8%	-11.1%	43.6%
O=C(Cc1cccc2ccccc12)NO	18.3%	5.05%	6.7%	-32.3%	-28.4%	11.6%
N/C(=N\c1nc(N)cc(N)n1)Nc1ccc(S(N)(=O)=O)cc1	-15.2%	4.25%	-6.25%	-32.2%	-5.6%	-4.15%
Cc1nc2c(c(-c3ccc(Cl)cc3)n1)Cc1c(ccc3ccccc13)O2	-15.4%	-5.9%	-9.2%	-0.1%	-28.8%	-19%
CCc1ccccc1NC(=O)N1CCOCC1	-8.45%	-27.9%	-1.55%	3.05%	-4.15%	-7.15%
CCN(CC)CCOc1ccc(OC)cc1	-8.7%	-0.6%	-9.55%	-35.2%	-5.2%	-0.8%
COC(=O)c1ccccc1-n1c(-c2ccc([N+](=O)[O-])cc2)csc1=NC(=O)c1cccc([N+](=O)[O-])c1	-2.15%	-2.15%	19.4%	-1.05%	-1.15%	12.7%
CC(=O)N(CCc1ccccc1)C(C)(C#N)c1ccccc1 (stereo unspecified)	-0.2%	4%	-30.9%	-22.4%	-12.2%	-29.4%
CN1CCN(C(=O)Nc2ccc(N=Nc3ccccc3)cc2)CC1	-9.3%	-17.2%	6.1%	-29.5%	16.8%	-6.25%
CCCCCCCCCCCc1cc(=O)n(-c2ccccc2)n1C	98.8% (active)	99.2% (active)	99.2% (active)	98.4% (active)	98.5% (active)	99% (active)
CC(=O)OC1Cc2ccccc2C(OC(C)=O)Cc2ccccc21 (stereo unspecified)	29.6%	7.4%	-1.25%	1.6%	18.4%	0.05%
COc1ccc(C(=O)/C=c2/c(CC(=O)c3ccc(OC)cc3)nc3nnc(N)n23)cc1	15.5%	-4.05%	-6.25%	21.9%	1.45%	8.6%
CC(O)CNC(=O)C(C)Oc1ccc(OCC2CCCCC2)cc1 (stereo unspecified)	-2.8%	-12.9%	6.65%	-9.7%	-53.7%	-15.9%
C/C=C/C(=O)OCCC#N	-27.1%	-2.3%	3.7%	14.7%	-17.1%	-8.85%
O=NC1C(Cl)C2CC1C1C(Cl)C(Cl)CC21 (stereo unspecified)	35%	14.7%	52.9%	40.4%	27.4%	33.1%
CC(C)N(CC(c1ccccc1)C(O)(c1ccccc1)c1ccccc1)C(C)C (stereo unspecified)	16.1%	8%	17.5%	26.8%	-0.75%	32.3%
NCCCn1c2ccccc2c2cnccc21	7.2%	4.15%	2.15%	-6.65%	1.05%	-20.2%
CC1(C)OC(=O)C(C)(C)OC1=O	-11.7%	-5%	7.05%	12.3%	8.4%	-3.15%

Structure (SMILES)	growth inhibition [1]	growth inhibition [2]	growth inhibition [3]	growth inhibition [4]	growth inhibition [5]	growth inhibition [6]
C[N+](C)(C)c1ccc2c(c1)CCC/C2=N\N	12.8%	9%	11.6%	-9.2%	13.5%	4.3%
CC(=O)Nc1cc(N)cc(C(=O)O)c1	37%	-0.9%	9.15%	9.75%	-33.9%	-7.5%
COC(=O)CSSCc1ccccc1	3.5%	1.5%	3.65%	-26.1%	-28.1%	6.35%
CCOC(=O)c1c(SC(=O)c2ccc(OC)cc2)n(-c2ccccc2)c(=S)n(-c2ccccc2)c1=O	16.2%	0.75%	3.75%	8.55%	16.8%	12.8%
COc1cc(Cc2nccc3cc(OC)c(OC)cc23)c(N=NN(C)C)cc1OC	-14.2%	-7.6%	-4.9%	5.45%	-10.4%	8.35%
Cn1c(=O)cc(NC2OC(CO)C(O)C(O)C2O)[nH]c1=O (stereo unspecified)	2.1%	-3.3%	24.8%	-5.3%	0.75%	11.5%
COc1ccc(-n2cc3c(=O)nccc-3c3ccccc32)cc1OC	-9.3%	-12.8%	1.2%	-10.6%	-18.6%	-0.6%
S=c1s/c(=C\c2ccccc2)c2nc3ccccc3n12	7.15%	9.2%	-9.4%	-46.7%	13.9%	4.75%
COC(=O)CCCC(=O)O	4.4%	-5.2%	-2.6%	-15.4%	2.9%	8.25%
COc1cccc(NC(=O)CC(=O)N2N=C(n3ccc4ccccc43)CC2c2ccccc2)c1 (stereo unspecified)	-36.3%	-11.4%	-6%	11.1%	-3.1%	-16.6%
COc1cc(OC)c(-c2cc(C(=O)O)c3cc4ccccc4cc3n2)c(OC)c1	18.2%	23.2%	24.1%	16.7%	21.6%	32%
Cc1ccc(S(=O)(=O)SC(SCC(=O)c2ccc(Br)cc2)C(=O)c2ccc(Br)cc2)cc1 (stereo unspecified)	26.6%	-10.4%	33.5%	19.9%	-0.15%	13.2%
CCN(CC)C(=O)c1cncc(C(N)=O)c1	4.85%	-14.7%	28%	10.8%	12.7%	14.2%
CCc1cccc(C(C)C)c1NC(=O)/C(=N\NC(N)=O)C(C(=O)OC)c1cnc2ccccc2n1 (stereo unspecified)	19.8%	29.8%	1.15%	11.1%	26.1%	21.4%
COC(=O)C(=O)c1c(C(=O)OC)nc2[nH]n(-c3ccccc3)c(=O)c2c1Cc1ccccc1	-5.85%	1.05%	1.6%	-45.9%	-37.5%	8.25%
CCCCC1=C(C)CCC1=O	17.9%	8.9%	8.7%	6.55%	2.85%	4.85%
CC(C)C(=O)Oc1cc2c(=O)oc3c(OC(=O)C(C)C)c(OC(=O)C(C)C)cc4c(=O)oc(c1OC(=O)C(C)C)c2c34	40.1%	12.6%	25.6%	13.7%	31.6%	48.5%
CC1COC(C)(C2CC2)O1 (stereo unspecified)	6.6%	9.95%	-24.4%	-13.7%	7.45%	6.5%
CCCCCCC(=O)NC(O)C(Cl)(Cl)C(C)Cl (stereo unspecified)	1.1%	-6.6%	-6.2%	-56.8%	-19.8%	4.1%
Cc1cc(Cl)ccc1N=C1NC(=O)C(CC(=O)Nc2ccc(Cl)cc2Cl)S1 (stereo unspecified)	14.8%	13.1%	-2.35%	-46.4%	-4.3%	19.8%
